From PubChem
A selection: hits, their analogues and other compounds. The true share with any hit is near 19%.
DT40 TDP1 CPT: DT40-hTDP1 cell growth loss with CPT | chicken DT40 Tdp1-/-;hTDP1 cells + 20 nM CPT, ATP luminescence, 48 h | Potency, µM (highest dose often 46.2 µM), for inactives: top-dose activity change, negative = growth inhibition, hits mostly inhibitors | hit rate 12% among 420,000 | AID 686979; also: potency is read from the fitted curve at half-maximal effect; nearly all actives have a fitted effect of over 55% in size
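Chicken DT40 Tdp1-/- cells stably complemented with human TDP1 were seeded at 400 cells/well in medium containing 20 nM camptothecin, exposed to pin-transferred compounds, and grown at 37 °C for at least 48 hr. Viability was read as ATP luminescence.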
DT40 TDP1 no CPT: qHTS for Inhibitors of human tyrosyl-DNA phosphodiesterase 1 (TDP1): qHTS in cells in absence of CPT. DT40 Tdp1-/- hTDP1 cells, no CPT, ATP luminescence, 48 h. Potency, µM (titrated, usually from 46.2 µM), for the others: at the top dose activity change, negative = growth inhibition, usual class: inhibitors. hit rate 15% among 420,000; also: potency is read from the fitted curve at half-maximal effect; nearly all actives have a fitted effect of over 55% in size
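Chicken DT40 Tdp1-/- cells stably complemented with human TDP1 were seeded at 400 cells/well with DMSO in place of 20 nM camptothecin. After compound pinning, cells grew at least 48 hr at 37 °C; viability read by CellTiter-Glo luminescence.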
HT1080 IDH1KD tx: HT-1080 IDH1 knockdown cell toxicity (counter line); HT-1080 IDH1 knockdown viability, ATP luminescence, 48 h; Potency, µM (highest dose often 46.1 µM), without a hit: at the highest dose activity, negative = toxicity, hits mostly cytotoxic; hit rate 2% among 360,000; AID 686971;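 also: potency is read from the fitted curve at half-maximal effect; 0% = DMSO wells and -100% = cell-free medium wells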
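HT-1080-IDH1KD cells (IDH1 knocked down), 750/well in RPMI with 5% FBS, treated with compound 48 h at 37 degrees C. Viability by CellTiter-Glo luminescence, normalised to DMSO and no-cell wells; concentration-response curves classed.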
HT1080-NT tox: kills 2HG-producing HT-1080-NT fibrosarcoma cells | AID 686970 | HT-1080-NT fibrosarcoma viability, CellTiter-Glo ATP luminescence, 48 h | Potency, µM (doses to about 46.1 µM), for inactives: top-dose activity, negative = less viability, usual class: cytotoxic | hit rate 1.6% among 360,000;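 also: NT is the 2HG producing partner of a matched IDH1 knockdown line; potency is read from the fitted curve at half-maximal effect; 0% = DMSO-treated cells and -100% = media-only wells without cells; nearly all actives have a fitted effect of over 55% in size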
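Toxicity toward the 2HG-producing NT line was scored as %Activity, normalised to DMSO and no-cell wells, from CellTiter-Glo luminescence after 48 hours' treatment.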
IL1B secr inh: inflammasome signaling inhibition, IL-1 beta readout. THP-1 LPS/ATP IL-1B secretion, AlphaLISA, 16 h; hits give low values. activity change, % at 57.5 µM. hit rate 4.7% among 360,000. AID 743279; in the data active = activity change below about -50%; inconclusive = mostly about -30% to -49%
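Secreted IL-1B measured by AlphaLISA bead assay after 16 h compound exposure of THP-1 cells; compounds (final up to 57.5 uM) added 1 h before LPS (250 ng/mL) and ATP (1.25 mM) stimulation; lower signal means less secretion.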
Numbers without * were called inactive; [ ] = dose if it differs, or a comment. Unless noted, calls follow the shape of the dose curve; as a rule, active = well fitted curve in the direction sought with a large enough effect; inconclusive = small, poorly fitted or top-dose-only effect, or another doubt; inactive = no such curve, though single readings can be large; an effect the other way counts as inactive or inconclusive. Unless noted, % is scaled to controls: 0 for no effect and ±100 for the full control effect.

For Nc1c(C(=O)Nc2ccccc2)sc2nc3c(c(-c4ccco4)c12)CCCC3 the results were DT40 TDP1 CPT inconclusive, DT40 TDP1 no CPT inconclusive, HT1080 IDH1KD tx inconclusive, HT1080-NT tox -25% and IL1B secr inh -51*.
For CCc1ccc(NC(=O)c2cc(CN3CCOCC3)on2)cc1 the results were DT40 TDP1 CPT -18% and DT40 TDP1 no CPT inconclusive.
For CCOC(=O)c1c(C)oc2nc(C)nc(NCCCN3CCN(c4ccccc4)CC3)c12 the results were DT40 TDP1 CPT -17% and DT40 TDP1 no CPT -2%.
`COCCCNC(=O)C1CCN(c2cc(C)nc3c(-c4ccc(Cl)cc4)c(C)nn23)CC1` gave DT40 TDP1 CPT -20% and DT40 TDP1 no CPT -20%.
For CCc1nc2ccc(C(=O)NCCOc3ccc(OC)cc3)cn2c1N(CC)CCOC the results were DT40 TDP1 CPT inconclusive, DT40 TDP1 no CPT inconclusive, HT1080 IDH1KD tx 1%, HT1080-NT tox 1% and IL1B secr inh -16.
`COc1ccc(-n2ncc(S(=O)(=O)c3ccccc3)c2-c2ccc(Cl)cc2)cc1` gave DT40 TDP1 CPT 26µM*, DT40 TDP1 no CPT 21µM*, HT1080 IDH1KD tx -27%, HT1080-NT tox -15% and IL1B secr inh inconclusive.
For O=C(C[C@H]1C/C=C\C[C@H](Cc2ccc(F)cc2)C(=O)O[C@@H](c2ccccc2)CNC1=O)N[C@@H](CO)Cc1ccccc1 the results were DT40 TDP1 CPT 21µM*, DT40 TDP1 no CPT 12µM*, HT1080 IDH1KD tx -5%, HT1080-NT tox -1% and IL1B secr inh -3.
For Cc1nc(SCC(=O)Nc2cc(S(=O)(=O)N3CCOCC3)ccc2Cl)nc(C)c1C the results were DT40 TDP1 CPT inconclusive, DT40 TDP1 no CPT -29%, HT1080 IDH1KD tx -6%, HT1080-NT tox -1% and IL1B secr inh 0.
`Cc1cc2nc(-c3ccc(=O)[nH]c3)n(Cc3ccccc3)c2cc1C` gave DT40 TDP1 CPT inconclusive, DT40 TDP1 no CPT inconclusive, HT1080 IDH1KD tx -16%, HT1080-NT tox -21% and IL1B secr inh 2.
Screening CCOC(=O)c1ccc(Oc2cc(C)nc(SC)n2)cc1 returned DT40 TDP1 CPT 8.2µM*, DT40 TDP1 no CPT 9.2µM*, HT1080 IDH1KD tx 15µM*, HT1080-NT tox 16µM* and IL1B secr inh 25.
For COc1ccc(CC(=O)NC2CCN(CC(=O)N3CCCc4ccccc43)CC2)cc1OC the results were DT40 TDP1 CPT -22%, DT40 TDP1 no CPT 3.7µM*, HT1080 IDH1KD tx 4%, HT1080-NT tox -6% and IL1B secr inh 30.
For O=C(Cc1ccc(F)cc1)Nc1cc(S(=O)(=O)N2CCOCC2)ccc1N1CCCCC1 the results were DT40 TDP1 CPT inconclusive, DT40 TDP1 no CPT 23µM*, HT1080 IDH1KD tx 4%, HT1080-NT tox 17% and IL1B secr inh 20.
Screening CCOC(=O)c1oc2ccc(S(=O)(=O)n3nc(-c4ccc(OC)cc4)cc3N)cc2c1C returned DT40 TDP1 CPT 2.9µM*, DT40 TDP1 no CPT 2.9µM*, HT1080 IDH1KD tx -10%, HT1080-NT tox 12% and IL1B secr inh 18.
COc1ccc(CN2C[C@@H](CO)O[C@@H](n3cnc4c(NCCO)ncnc43)C2)cc1 was read as DT40 TDP1 CPT inconclusive, DT40 TDP1 no CPT -21%, HT1080 IDH1KD tx 6%, HT1080-NT tox 21% and IL1B secr inh -18.
`Cc1cc(C)c(NC(=O)c2ccc(CN3CCc4ccccc4C3)cc2)c(C)c1` gave DT40 TDP1 CPT 16µM*, DT40 TDP1 no CPT 12µM*, HT1080 IDH1KD tx -24%, HT1080-NT tox -28% and IL1B secr inh -17.
`Cc1cc(C)n2c(SCc3ccccc3Cl)nnc2n1` gave DT40 TDP1 CPT -22%, DT40 TDP1 no CPT 2%, HT1080 IDH1KD tx -6%, HT1080-NT tox -13% and IL1B secr inh -9.
`CCN(c1ccccc1)S(=O)(=O)c1ccc(OC)c(NC(=O)C2CC(=O)N(Cc3ccccc3)C2)c1` (configuration not stated) gave DT40 TDP1 CPT inconclusive, DT40 TDP1 no CPT inconclusive, HT1080 IDH1KD tx -2%, HT1080-NT tox -9% and IL1B secr inh -54*.
Screening Cc1ccc(S(=O)(=O)N2C[C@]3(O)C[C@@H]4C(=O)N(c5ccccc5)C(=O)[C@@H]4C[C@]3(OC(=O)NC3CCCC3)C2)cc1 returned DT40 TDP1 CPT inconclusive, DT40 TDP1 no CPT 21µM*, HT1080 IDH1KD tx 1%, HT1080-NT tox 11% and IL1B secr inh -1.
For Cc1cc2c(c(=O)o1)C(c1ccc([N+](=O)[O-])o1)C(C#N)=C(N)O2 (configuration not stated) the results were DT40 TDP1 CPT -6%, DT40 TDP1 no CPT inconclusive, HT1080 IDH1KD tx 4% and HT1080-NT tox 13%.
Screening O=c1[nH]c2ccccc2n1Cc1ccc(Cl)cc1 returned DT40 TDP1 CPT -20%, DT40 TDP1 no CPT inconclusive, HT1080 IDH1KD tx -13%, HT1080-NT tox -14% and IL1B secr inh -4.
CCOC(=O)C1CCN(C(=O)COc2ccc([N+](=O)[O-])cc2)CC1 was read as DT40 TDP1 CPT inconclusive, DT40 TDP1 no CPT -17%, HT1080 IDH1KD tx 12%, HT1080-NT tox 2% and IL1B secr inh -13.
For COc1cc(C2SCC(=O)N2c2nnc(C34CC5CC(CC(C5)C3)C4)s2)cc(OC)c1OC (configuration not stated) the results were DT40 TDP1 CPT 18µM*, DT40 TDP1 no CPT inconclusive, HT1080 IDH1KD tx 4%, HT1080-NT tox 2% and IL1B secr inh -55*.
Screening CN1CCc2c(n(CC(O)CNCc3ccccc3)c3ccccc23)C1=O (configuration not stated) returned DT40 TDP1 CPT 8.2µM*, DT40 TDP1 no CPT 8.2µM*, HT1080 IDH1KD tx inconclusive, HT1080-NT tox inconclusive and IL1B secr inh inconclusive.
For COc1ccc(C(C)(O)c2nc(-c3ccncc3)cs2)cc1 (configuration not stated) the results were DT40 TDP1 CPT 5.8µM*, DT40 TDP1 no CPT 5.8µM*, HT1080 IDH1KD tx inconclusive, HT1080-NT tox inconclusive and IL1B secr inh 61.
Cc1ccc(N2CCN(c3cc(C)nc4c(-c5ccc(Cl)cc5)c(C)nn34)CC2C)cc1 (configuration not stated) was read as DT40 TDP1 CPT 11% and DT40 TDP1 no CPT 0%.
`COc1ccc(NC(=O)c2sc3nc[nH]c(=O)c3c2C)cc1Cl` gave DT40 TDP1 CPT -5% and DT40 TDP1 no CPT -19%.
`Cn1cnc2c(=O)oc3ccc(S(=O)(=O)N4CCN(c5ccccc5F)CC4)cc3c21` gave DT40 TDP1 CPT -9% and DT40 TDP1 no CPT -23%.
